Experiment [1] in a line: small molecules captured by biotinylated probe aFSTL3 – biochemical, small-molecule microarray, fluorescence 635/667, stem cell growth factor project, primary screen (AID 1064).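 Also: measures binding of the biotinylated anti-FSTL3 antibody to printed compounds.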 The following applies: higher = more signal.
A short description of experiment [2]: binders from COS7 lysate, DM2A8 probe, primary screen, torsin A project, cell lysate, small-molecule microarray, fluorescence 635/667 (AID 1065). The following applies: higher = more signal, COS7 lysate expressing mutant human TOR1A.
Experiment [3] in a line: small molecules captured by biotinylated probe aFGF2 – biochemical, small-molecule microarray, fluorescence 635/667, stem cell growth factor project, primary screen (AID 1067).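 Also: measures binding of biotinylated aFGF2 protein to printed compounds on slides; z-score merges feature fluorescence and signal-to-noise across triplicate slides.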 The conditions noted are these: higher = more signal.
A short description of experiment [4]: small molecules captured by biotinylated probe aFGF10 – biochemical, small-molecule microarray, fluorescence 635/667, stem cell growth factor project, primary screen (AID 1071).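 Also: score merges 667 nm spot intensity and signal to noise from triplicate slides.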 The following applies: higher = more signal.
Experiment [5] concerns the target Neurogenic locus notch homolog protein 2 (Homo sapiens) (UniProt Q04721). The experiment in a line: small molecules binding Notch2 protein – biochemical, small-molecule microarray, 635 nm fluorescence, stem cell growth factors, primary screen (AID 1073). The conditions noted are these: higher = more signal.
The target in experiment [6] is Pro-neuregulin-1, membrane-bound isoform (Homo sapiens) (UniProt Q02297). Briefly: small molecules binding neuregulin-1 protein – biochemical, small-molecule microarray, fluorescence 635/667, psychiatric disease protein project, primary screen (AID 1075).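 Also: score combines 667 nm spot fluorescence with signal to noise.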 The conditions noted are these: NRG1 binding, 635 nm fluorescence, higher = more signal.
Experiment [7] concerns Neuregulin-1 EGF-like domain. Briefly: small molecules binding NRG1 EGF domain – biochemical, small-molecule microarray, 635 nm fluorescence, primary screen (AID 1081).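 Also: binding of the protein to compounds printed on small-molecule microarray slides.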 The conditions noted are these: higher = more signal.
A short description of experiment [8]: FRG1 expression reporter modulators in myotubes – cell-based, C2C12 myotubes, firefly/Renilla luciferase, luminescence, FRG1 inhibition for FSHD, primary screen (AID 1084). The following applies: FRG1 promoter luciferase, higher = more signal, called active from +8 up or from −8 down.
Experiment [9] in a line: small molecules captured by biotinylated probe aFST – biochemical, small-molecule microarray, fluorescence 635/667, stem cell growth factor project, primary screen (AID 1086).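 Also: score merges 667 nm fluorescence with signal-to-noise of each printed compound spot.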 The following applies: higher = more signal.
Experiment [10] in a line: binders of probe aHhip on microarray, primary screen, stem cell growth factor project, biochemical, small-molecule microarray, fluorescence 635/667 (AID 1087).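 Also: score merges spot fluorescence at 667nm with spot signal to noise ratio.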 The conditions noted are these: higher = more signal.
Experiment [11] concerns PRMT1 (protein arginine N-methyltransferase 1). Briefly: small molecules binding arginine methyltransferase PRMT1 – biochemical, small-molecule microarray, 635 nm fluorescence, primary screen (AID 1088).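 Also: binding of Prmt1 protein to compounds spotted on small-molecule microarray slides.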 The following applies: higher = more signal.
A short description of experiment [12]: growth effects on S. cerevisiae YJM789 – YJM789 clinical isolate, OD600, 24 h, basal, primary screen (AID 1089).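 Also: growth of clinical yeast isolate S. cerevisiae YJM 789 seeded 1000 cells per well; test concentration not given here.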 The following applies: higher = more signal, called active from +8 up or from −8 down.
A short description of experiment [13]: S. pombe growth modifiers, basal conditions – strain 972, OD600, 24 h, no modulator, primary screen (AID 1090).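 Also: basal condition with compound alone and no growth modifier present; test concentration not given here.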 The following applies: S. pombe 972 growth, higher = more signal, called active from +8 up or from −8 down.
Experiment [14] is described as follows: budding yeast growth modifiers under rapamycin – strain BY4716, OD600, 96 h, primary screen (AID 1091). Also: test concentration not given here. The following applies: S. cerevisiae BY4716 + rapamycin, higher = more signal, called active from +8 up or from −8 down.
Experiment [15] concerns the target Torsin-1A-interacting protein 2 (Homo sapiens) (UniProt Q8NFQ8). The experiment in a line: small molecules binding lysate-expressed LULL1 – cell lysate, human LULL1 lysate, 635/667 nm fluorescence, primary screen (AID 1092).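 Also: probe is lysate of COS7 cells overexpressing human LULL1; score merges per-feature 667 nm fluorescence with signal-to-noise.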 The conditions noted are these: small-molecule microarray, hLULL1 lysate binding, 635 nm fluorescence; higher = more signal.
Experiment [16] in a line: optical density change of DRC41 E. coli – strain DRC41, OD650, 24 h, E. coli filamentation project, primary screen (AID 1093).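 Also: MC1000 strain lacking acrAB efflux and sulA so SOS filamentation is blocked; test concentration not given here.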 The following applies: E. coli DRC41 growth, higher = more signal, called active from +8 up or from −8 down.
Experiment [17] is described as follows: probe aLefty2 binding to arrayed compounds – biochemical, biotinylated probe, 635/667 nm fluorescence, primary screen (AID 1094).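 Also: score merges spot fluorescence near 667 nm with spot signal-to-noise ratio.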 The following applies: small-molecule microarray, higher = more signal.
The test system of experiment [18] is Noggin (protein binding on small-molecule microarray). The experiment in a line: small molecules binding Noggin protein – biochemical, 635/667 nm fluorescence, primary screen (AID 1095).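 Also: score merges 667 nm feature fluorescence with signal to noise over triplicate slides.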 The conditions noted are these: 635 nm fluorescence, higher = more signal.
For experiment [19], the target named is Neurogenic locus notch homolog protein 3 (Homo sapiens) (UniProt Q9UM47). The experiment in a line: small molecules binding NOTCH3 protein – biochemical, 635/667 nm fluorescence, primary screen (AID 1096). The following applies: small-molecule microarray, 635 nm fluorescence, higher = more signal.
Experiment [20] in a line: probe aEGFR binding to arrayed compounds – biochemical, biotinylated probe, 635/667 nm fluorescence, primary screen (AID 1097).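 Also: probe is a biotinylated anti-EGFR antibody binding compounds printed on slides; score combines fluorescence near 667 nm and signal to noise of each spot.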 The conditions noted are these: small-molecule microarray, higher = more signal.

Calls of active or inactive are those of the source.

Sequence of Torsin-1A-interacting protein 2 (Homo sapiens) (Q8NFQ8 whole entry, looked up): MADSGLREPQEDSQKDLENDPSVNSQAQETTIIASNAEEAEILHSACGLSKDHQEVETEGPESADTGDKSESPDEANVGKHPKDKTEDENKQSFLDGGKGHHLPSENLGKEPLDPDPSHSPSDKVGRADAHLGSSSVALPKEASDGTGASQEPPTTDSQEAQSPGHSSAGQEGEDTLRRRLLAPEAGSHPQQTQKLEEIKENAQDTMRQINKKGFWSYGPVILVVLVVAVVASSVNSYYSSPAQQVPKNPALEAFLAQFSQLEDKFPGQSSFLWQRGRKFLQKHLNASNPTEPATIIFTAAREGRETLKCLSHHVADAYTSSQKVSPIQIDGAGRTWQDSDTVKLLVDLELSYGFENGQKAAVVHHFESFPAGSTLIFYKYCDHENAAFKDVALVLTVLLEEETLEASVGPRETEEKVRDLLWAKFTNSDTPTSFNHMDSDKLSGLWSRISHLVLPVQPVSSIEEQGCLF
Sequence of Neurogenic locus notch homolog protein 2 (Homo sapiens) (Q04721 whole entry, looked up, canonical isoform): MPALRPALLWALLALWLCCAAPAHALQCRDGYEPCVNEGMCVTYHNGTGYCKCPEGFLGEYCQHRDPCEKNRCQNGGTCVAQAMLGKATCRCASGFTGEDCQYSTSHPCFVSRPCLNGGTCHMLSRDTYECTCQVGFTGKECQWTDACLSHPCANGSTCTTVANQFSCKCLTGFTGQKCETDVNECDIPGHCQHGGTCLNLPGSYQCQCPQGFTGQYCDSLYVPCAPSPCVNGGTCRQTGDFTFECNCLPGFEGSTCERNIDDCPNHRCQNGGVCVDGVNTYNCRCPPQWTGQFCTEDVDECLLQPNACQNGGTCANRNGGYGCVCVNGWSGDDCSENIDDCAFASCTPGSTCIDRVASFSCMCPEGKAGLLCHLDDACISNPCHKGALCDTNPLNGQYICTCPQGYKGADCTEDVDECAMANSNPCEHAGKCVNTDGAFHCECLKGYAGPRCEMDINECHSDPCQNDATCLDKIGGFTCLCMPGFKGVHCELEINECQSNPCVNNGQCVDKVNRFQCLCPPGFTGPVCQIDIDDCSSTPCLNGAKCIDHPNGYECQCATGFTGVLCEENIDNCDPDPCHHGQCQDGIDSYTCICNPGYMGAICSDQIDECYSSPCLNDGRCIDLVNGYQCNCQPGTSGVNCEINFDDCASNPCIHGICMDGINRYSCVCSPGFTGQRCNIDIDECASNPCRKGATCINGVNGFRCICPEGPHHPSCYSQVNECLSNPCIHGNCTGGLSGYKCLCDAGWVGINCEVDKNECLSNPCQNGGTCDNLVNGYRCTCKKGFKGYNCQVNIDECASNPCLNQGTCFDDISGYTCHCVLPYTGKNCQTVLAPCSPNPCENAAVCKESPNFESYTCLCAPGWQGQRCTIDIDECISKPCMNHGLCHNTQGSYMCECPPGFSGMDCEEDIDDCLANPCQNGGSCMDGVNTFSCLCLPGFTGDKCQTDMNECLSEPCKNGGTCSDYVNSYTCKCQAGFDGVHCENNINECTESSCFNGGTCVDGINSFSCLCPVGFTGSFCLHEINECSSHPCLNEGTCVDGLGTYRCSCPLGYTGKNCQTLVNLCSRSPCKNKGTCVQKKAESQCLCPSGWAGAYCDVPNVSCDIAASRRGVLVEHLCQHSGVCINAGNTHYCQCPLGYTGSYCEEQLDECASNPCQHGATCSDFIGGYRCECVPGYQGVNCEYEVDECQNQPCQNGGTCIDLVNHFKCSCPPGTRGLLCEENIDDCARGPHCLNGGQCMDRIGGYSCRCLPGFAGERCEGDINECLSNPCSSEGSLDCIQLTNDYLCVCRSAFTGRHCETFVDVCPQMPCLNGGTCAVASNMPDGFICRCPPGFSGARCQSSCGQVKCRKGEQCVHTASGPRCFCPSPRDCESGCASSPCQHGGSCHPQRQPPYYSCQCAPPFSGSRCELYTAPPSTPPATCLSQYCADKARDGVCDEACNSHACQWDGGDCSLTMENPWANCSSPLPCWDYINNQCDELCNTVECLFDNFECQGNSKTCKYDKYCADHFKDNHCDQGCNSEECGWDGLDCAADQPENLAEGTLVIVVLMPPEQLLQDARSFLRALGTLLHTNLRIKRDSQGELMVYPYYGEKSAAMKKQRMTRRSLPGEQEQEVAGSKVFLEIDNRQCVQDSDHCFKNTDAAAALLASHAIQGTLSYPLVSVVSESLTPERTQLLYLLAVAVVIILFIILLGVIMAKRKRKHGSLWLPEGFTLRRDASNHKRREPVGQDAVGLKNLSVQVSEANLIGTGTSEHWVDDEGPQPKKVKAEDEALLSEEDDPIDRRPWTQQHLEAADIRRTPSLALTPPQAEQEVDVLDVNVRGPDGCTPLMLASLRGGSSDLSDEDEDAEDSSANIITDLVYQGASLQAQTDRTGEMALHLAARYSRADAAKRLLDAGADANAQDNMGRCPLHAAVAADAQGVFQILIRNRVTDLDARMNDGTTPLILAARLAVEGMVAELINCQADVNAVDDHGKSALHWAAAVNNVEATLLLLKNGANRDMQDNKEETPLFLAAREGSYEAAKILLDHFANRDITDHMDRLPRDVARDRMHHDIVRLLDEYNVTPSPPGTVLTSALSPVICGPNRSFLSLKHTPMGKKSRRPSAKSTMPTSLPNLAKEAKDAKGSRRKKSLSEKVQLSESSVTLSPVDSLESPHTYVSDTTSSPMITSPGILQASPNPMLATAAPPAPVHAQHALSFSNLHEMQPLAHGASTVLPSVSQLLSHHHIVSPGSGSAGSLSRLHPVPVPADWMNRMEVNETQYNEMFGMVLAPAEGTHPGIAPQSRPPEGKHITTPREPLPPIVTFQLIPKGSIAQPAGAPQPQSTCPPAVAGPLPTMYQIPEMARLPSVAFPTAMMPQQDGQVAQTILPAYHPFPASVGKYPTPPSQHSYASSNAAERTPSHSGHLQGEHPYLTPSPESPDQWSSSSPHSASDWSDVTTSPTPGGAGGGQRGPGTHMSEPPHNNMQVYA
Sequence of Pro-neuregulin-1, membrane-bound isoform (Homo sapiens) (Q02297 whole entry, looked up, the tested form may be a part, canonical isoform): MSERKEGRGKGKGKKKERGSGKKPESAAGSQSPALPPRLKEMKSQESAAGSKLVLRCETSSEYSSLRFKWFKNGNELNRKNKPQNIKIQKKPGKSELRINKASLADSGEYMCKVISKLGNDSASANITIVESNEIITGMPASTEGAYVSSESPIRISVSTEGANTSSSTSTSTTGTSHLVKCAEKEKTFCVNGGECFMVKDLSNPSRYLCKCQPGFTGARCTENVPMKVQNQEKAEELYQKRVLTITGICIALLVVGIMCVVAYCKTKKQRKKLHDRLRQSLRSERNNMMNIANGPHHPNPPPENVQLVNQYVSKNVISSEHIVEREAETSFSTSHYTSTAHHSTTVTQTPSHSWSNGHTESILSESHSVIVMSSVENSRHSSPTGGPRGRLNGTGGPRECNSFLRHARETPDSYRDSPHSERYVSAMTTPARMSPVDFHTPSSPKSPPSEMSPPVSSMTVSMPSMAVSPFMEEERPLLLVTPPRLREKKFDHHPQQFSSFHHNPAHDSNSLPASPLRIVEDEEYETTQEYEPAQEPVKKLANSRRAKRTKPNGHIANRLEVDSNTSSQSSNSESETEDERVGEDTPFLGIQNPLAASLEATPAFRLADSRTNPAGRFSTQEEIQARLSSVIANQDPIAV

Take `COCCCN1C(=O)[C@@]2(Cc3ccccc31)c1ccccc1C(=O)N(Cc1ccccc1Cl)[C@H]2c1ccc(CO)cc1`: the composite z-score in [1] is 0.218; in experiment [2] it was -0.272; in experiment [3], -0.201; in experiment [4] it was -0.273; in [5], -0.773; in experiment [6] it was -0.592. Further, the composite z-score in experiment [7] is -0.983; in experiment [9], 0.009; in [10], 0.0274; in [11], 0.952; in experiment [15] it was 1.22; in experiment [17] it was -0.226. For the same compound, the results for the composite z-score in experiment [18], in [19] and in [20] were -1.07, -0.435 and -0.0304, respectively. Moreover, the z-score in [8] is 0.448 (inactive); in [12] it was -0.403 (inactive); in experiment [13], -1.49 (inactive); in [14], -1.46 (inactive); in experiment [16] it was 2.9 (inactive).

For `CCOC(=O)C[C@H]1[C@H](OC(=O)Cc2ccc3c(c2)OCO3)[C@@H](NC(=O)c2ccc3ccccc3c2)c2cc(OCCCO)ccc2N1C(=O)c1ccc2ccccc2n1`, the composite z-score was -0.123 in [1]; 0.243 in experiment [2]; -0.161 in [3]; 0.319 in experiment [4]; 0.429 in [5]; 0.799 in experiment [6]. For the same compound, the composite z-score in [7] is 0.8; in [9], 0.233; in experiment [10], -0.132; in [11], 0.144; in experiment [15], 1.44; in experiment [17] it was -0.0865. Besides, the results for the composite z-score in experiment [18], in [19] and in experiment [20] were 0.235, 0.808 and 0.0343, respectively. The z-score in experiment [8] was -3.68 (inactive); in experiment [12], -3.45 (inactive); in [13], -3.3 (inactive); in experiment [14] it was -2.38 (inactive); in experiment [16] it was 0.135 (inactive).

Consider `CC(C)[Si](C#C[Si](C(C)C)(C(C)C)C(C)C)(O[C@H](C)c1cn([C@H](C)c2ccccc2)nn1)C(C)C`, for which the composite z-score in experiment [1] was -0.248; in experiment [2], 0.15; in [3], -0.0402; in experiment [4] it was 0.357; in [5], 0.814; in experiment [6] it was 0.3. Moreover, the composite z-score in experiment [7] is 0.528; in [9], 0.25; in [10] it was -0.132; in experiment [11], 1.18; in experiment [15], 1.11; in experiment [17], 0.0137. Besides, the composite z-score in [18] was 0.5; in experiment [19], 0.987; in experiment [20] it was -0.0525. For the same compound, the z-score in experiment [8] is -1.64 (inactive); in experiment [12], -1.22 (inactive); in [13], -2.35 (inactive); in experiment [14], -1.4 (inactive); in [16], 0.723 (inactive).

`C=C(CCCC)/C(=C/C[C@@H](OC(=O)c1ccncc1)c1ccc(OCCO)cc1)c1cnc2ccccc2c1`: the composite z-score in experiment [1] came out at 0.201; in [2], 0.379; in experiment [3], 0.0166; in experiment [4] it was 1.19; in [5], 1.48; in experiment [6] it was 0.227. The composite z-score in experiment [7] is 0.841; in [9] it was 0.265; in experiment [10] it was -0.176; in experiment [11], 1.52; in [15], 0.447; in [17], -0.0523. The composite z-score in [18] was 1.72; in experiment [19] it was 1.06; in experiment [20] it was -0.0243. The z-score in experiment [8] is -0.723 (inactive); in experiment [12] it was 0.594 (inactive); in experiment [13], -1.59 (inactive); in [14] it was 0.524 (inactive); in experiment [16], 1.48 (inactive).

As for `CN1C=C(C(=O)OCCS(C)(=O)=O)C(C(=O)OCCS(C)(=O)=O)=CC(CCCO)=CC1c1cccs1` (stereo not given), the composite z-score is -0.329 in experiment [1]; 0.58 in [2]; -0.197 in experiment [3]; 0.239 in [4]; 0.907 in experiment [5]; -0.362 in experiment [6]. For the same compound, the composite z-score in experiment [7] was found to be 0.269; in experiment [9], 0.137; in experiment [10] it was 0.0664; in [11], 1.13; in experiment [15] it was 0.454; in experiment [17], 0.022. The composite z-score was 0.774 in [18], 0.774 in experiment [19] and -0.0659 in [20]. In addition, the z-score in experiment [8] was -0.234 (inactive); in experiment [12] it was -0.444 (inactive); in experiment [13], -1.22 (inactive); in experiment [14], -2.42 (inactive); in [16], 0.261 (inactive).

Values taken from PubChem BioAssay.
